In PubChem BioAssay (NCI):
Compounds without any hit were thinned out: in the full panel of roughly 83,000, 20% have a hit.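 Method: cells in 96-well plates; compound added at one concentration; 48 h incubation; percent growth measured; values under 10 scored active.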 A number with no mark means an inactive call. Activity calls are given as the source filed them.

How the values were obtained:
Test in all cases: NCI-60 one-dose screen, 48 h (100 = growth as untreated, 0 = no growth, -100 = all killed)
Conditions in all cases: 10 µM unless noted
[1] = system: K-562 leukemia
[2] = system: MALME-3M melanoma
[3] = system: MDA-MB-231 breast
[4] = system: SF-268 CNS
[5] = system: SF-295 CNS
[6] = system: SF-539 CNS
[7] = system: UACC-257 melanoma
[8] = system: M14 melanoma
[9] = system: HCT-15 colon
[10] = system: HT29 colon
[11] = system: SNB-75 CNS
[12] = system: SNB-19 CNS
[13] = system: U251 CNS
[14] = system: PC-3 prostate
[15] = system: SK-MEL-5 melanoma
[16] = system: UACC-62 melanoma
[17] = system: LOX IMVI melanoma
[18] = system: SK-MEL-28 melanoma
[19] = system: DU-145 prostate
[20] = system: RXF 393 renal

Structure (SMILES)	growth [1]	growth [2]	growth [3]	growth [4]	growth [5]	growth [6]	growth [7]	growth [8]	growth [9]	growth [10]	growth [11]	growth [12]	growth [13]	growth [14]	growth [15]	growth [16]	growth [17]	growth [18]	growth [19]	growth [20]
O=C(N/N=C/c1ccc(Cl)cc1Cl)c1ccccc1Nc1cccc(C(F)(F)F)c1	35.3%	92.5%	48.9%	112%	24.4%	-93% (active)	83.6%	95.6%	72.5%	86.7%	78%	76.1%	22.4%	60.5%	53.5%	65.6%	50%	92.2%	–	–
O=C(COc1cccc(/C=C2\Oc3ccc4ccccc4c3C2=O)c1)c1ccc(Cl)cc1	122%	69.4%	84.7%	88.8%	104%	68.2%	95.6%	83.6%	72.4%	103%	90.5%	92%	61.5%	77.5%	89.3%	82.8%	10.6%	113%	–	–
O=C(COc1cccc(/C=C2\Cc3ccccc3C2=O)c1)c1ccc(Cl)cc1	100%	90%	84.1%	117%	124%	95.6%	96.4%	105%	160%	69.6%	101%	96.5%	125%	90.3%	89.4%	91.4%	128%	104%	–	–
COc1cc2c(cc1OC)C(=O)/C(=C/c1cccc(OCC(=O)c3ccccc3)c1)C2	43.8%	145%	97.9%	94.9%	104%	78.2%	95.4%	96.3%	83.4%	42.1%	85.2%	93.3%	74.2%	62%	67.6%	68.1%	72.3%	107%	–	–
COc1ccc(C(=O)COc2cccc(/C=C3\CSc4ccc(Cl)cc4C3=O)c2)cc1	22.1%	–	76.2%	91%	95.9%	104%	89.3%	102%	70.4%	72.2%	99.3%	91.3%	71.1%	61.9%	67.2%	71.8%	33.1%	114%	–	–
Cc1ccc(S(=O)(=O)NCCN2c3nc4ccccc4cc3Sc3cc4ccccc4nc32)cc1	87.9%	128%	36.8%	52.4%	93.8%	11.7%	54.7%	77.4%	103%	56.1%	-13% (active)	64.3%	34.4%	77.3%	82.7%	66.9%	66.5%	87.8%	–	–
Cc1ccc(-c2c3c(N)c4c(nc3nc3c2c(C)nn3-c2ccccc2)CCC4)cc1	–	91.5%	37.4%	108%	98.5%	72.7%	–	88%	15%	3.96% (active)	105%	99.4%	–	91.1%	90.4%	99.8%	-31% (active)	70.2%	106%	–
Oc1ccccc1/C=N/N1CCCCCC1	–	–	96.1%	99.9%	–	113%	129%	118%	93.7%	97.6%	80.3%	97.1%	120%	–	94.2%	85.9%	96%	109%	108%	101%
COc1ccc2c(c1)CC/C(=C\c1ccc(OCC(=O)Nc3nc4ccccc4s3)cc1)C2=O	84.7%	92.5%	82.5%	89.6%	95%	73.7%	96.5%	89%	102%	103%	95.2%	100%	81.4%	74.1%	91.6%	86%	-88.6% (active)	112%	–	–
C=C(CN1CCc2c([nH]c3ccccc23)C1)c1ccc(C(=O)Nc2ccon2)cc1	44.2%	129%	78.6%	97.1%	114%	90%	97.3%	95.6%	104%	99.2%	96.6%	74.4%	92%	73.8%	88%	80%	83.8%	97.8%	–	–
COc1ccc2nc(N/N=C(\C)c3ccccn3)cc(C)c2c1	-51.5% (active)	-24% (active)	-63.1% (active)	-2.13% (active)	-81.2% (active)	-90.6% (active)	16.7%	-78.7% (active)	-48.5% (active)	-45.5% (active)	-7.43% (active)	23.9%	-85.5% (active)	12.9%	-86.2% (active)	-44.2% (active)	-99.1% (active)	20%	–	–
COc1cccc(C2=NN(C(C)=O)C(c3cc(OC)c(OC)c(OC)c3)C2)c1 (stereo not drawn)	9.66% (active)	65.9%	41.3%	38.6%	193%	7.59% (active)	48.3%	16.8%	31.6%	8.66% (active)	-30.1% (active)	26.9%	31.1%	16.9%	15.7%	51.7%	48.6%	40.9%	–	–
COc1ccc(CNC(=O)c2c(C)n([O-])c3cc(F)c(F)cc3[n+]2=O)cc1	46.5%	111%	76.3%	88.7%	57.1%	96.9%	98%	90.5%	36.8%	93%	93%	93.9%	94.9%	94%	97.5%	87.7%	–	93.7%	–	–
O=C(COc1ccc(/C=C2\Oc3ccc4ccccc4c3C2=O)cc1)c1ccc(Cl)cc1	89.7%	110%	113%	97.6%	96.9%	93.1%	103%	95%	92%	87.2%	83%	98.3%	94.7%	93.8%	92.6%	94.3%	53.7%	112%	–	–
COc1ccc(OC)c2c1CCC1(C2)NC(=O)NC1=O (stereo not drawn)	105%	96.5%	98.8%	133%	113%	95.1%	–	105%	93.6%	104%	86.2%	98.8%	–	94.8%	–	103%	100%	106%	–	108%
COc1cc(/C=N/NC(=O)c2ccc(C(F)(F)F)nc2Nc2ccc(Cl)cc2C)ccc1O	15.2%	15.1%	53.1%	34.9%	7.59% (active)	30.4%	57.2%	50.9%	27.9%	45.2%	19.7%	54.4%	33.8%	24.8%	-61.3% (active)	44.5%	33.7%	42.5%	–	–
COc1ccc(C(=O)COc2ccc(/C=C3\Oc4ccc5ccccc5c4C3=O)cc2)cc1	83%	85.5%	97%	104%	102%	72.5%	98.3%	99.5%	126%	111%	75.5%	85%	99.5%	81%	95.7%	95.9%	93.5%	105%	–	–
